Assay outcomes from PubChem BioAssay.
GSIS activator: GLuc luminescence reporter in INS-1E cells, primary screen for activators of glucose-dependent secretion of insulin. INS-1E GLuc reporter insulin secretion, 2-3 h. activation, % at 16.6 µM. 0.61% of 370,000 active. AID 743287, 2014;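 active means lowest replicate activation of at least 40%, so every replicate reaches that level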
EWS-Fli block: EWS/Fli-driven NR0B1 reporter inhibitors, primary screen, A673 cells, NR0B1 luciferase, luminescence, MLPCN library. viability-normalised. inhibition, % at 12.6 µM. 0.67% of 350,000 active. AID 651661, 2012;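 active means mean inhibition of at least 50% after viability correction, with every replicate also passing that limit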;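 further: firefly luciferase signal divided by Alamar Blue viability fluorescence both relative to DMSO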
Statin myotox sup: suppressors of statin myotoxicity in C2C12 myotubes, primary screen, cell-based, single point, plate reader; C2C12 myotubes + simvastatin, ATP luminescence, 48 h; scaled: DMSO 0, geranylgeraniol control 100; rescue of ATP level, % at 7.49 µM; 0.78% of 330,000 active;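 active means mean ATP rescue above about 67%, or every replicate alone reaching that limit, limit read from the data, passing the limit was not always enough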;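 further: myotubes were challenged with 10 µM simvastatin during compound exposure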
PAX8 reporter: inhibitors of PAX8-driven TPO luciferase reporter, primary screen, RMG-I cells, single concentration; 1.2% of 360,000 active; inhibition, % at 12.6 µM; AID 652154, 2013; SteadyGlo, 24 h;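 active means mean replicate inhibition at least 60% with every replicate also reaching 60%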;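 further: luciferase light reporting Pax8 driven TPO promoter activity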
miR122 inh: miR-122 Renilla sensor signal increase in Huh7, primary screen, miR-122 inhibitor project, cell-based, single point, plate reader | 0.3% of 340,000 active | activation (reporter increase), % at 12.5 µM | Huh7 miR-122 Renilla luciferase sensor, 48 h; neutral wells = 0, positive control = 100 | AID 602342, 2012;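 active means mean replicate activation score at least 90 and every replicate individually at or above 90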;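 further: higher luciferase means less miR-122 activity so hits act as miR-122 inhibitors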
HIV Env fusion: inhibitors of HIV-1 Env-driven cell-cell fusion, primary screen, HeLa-JRFL effector, CEM21 target cells, luciferase | inhibition, % at 12.3 µM | 1.1% of 360,000 active | AID 651610, 2012;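 active means mean replicate inhibition score of at least 50 and every replicate individually at or above 50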
DNA binding: DNA binders by acridine orange displacement, dose response, counter-screen for EWS/Fli inhibitor project, biochemical, fluorescence polarization, cherry-pick. salmon sperm DNA acridine orange fluorescence polarization. shares compounds with EWS-Fli block. 2% of 640 active. AID 720586, 2013. AC35, µM (series often up to 68 µM);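 active means fitted curve reaches a 35% signal fall AC35 below twice the sample's top valid tested dose, actives reach about 48 µM in these data; inactive means the rest, including activity in the rising direction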;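 further: lower polarization ratio signals compound binding to DNA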
Each line names hits and unclear results; the compound was inactive in the other large screens (follow-up assays come after a bar, where shown); [ ] = another dose, or the depositor's remark. Hits are enriched below; roughly 3.1% of the tested compounds scored in any of these assays.

COc1ccc(N(C(=O)CCC(=O)Nc2cc(C)on2)C(C(=O)NC2CCCC2)c2ccco2)cc1 (stereo not drawn)	none (no result: miR122 inh)
CC(C)(C)c1ccc(/C=N/Nc2ccc(C(=O)O)cc2)cc1	EWS-Fli block 67.4 (no result: Statin myotox sup) | DNA binding inactive
C#CCOCCOCCOCCNc1nc(N2CCN(C(=O)CCCCCCCCCCNC(=O)Cn3cc(C[C@@H](C)O)nn3)CC2)nc(N2CCN(C(=O)CCCCCCCCCCNC(=O)[C@H](CO)n3cc(CCCSC)nn3)CC2)n1	EWS-Fli block 58 | DNA binding inactive
Cc1noc(C)c1NC(=O)Nc1ccc2c(c1)CC(=O)N([C@H](C)CO)C[C@H](C)[C@H](CN(C)S(=O)(=O)c1c(C)noc1C)O2	none
Cc1noc(C)c1NC(=O)N(C)C[C@H]1Oc2ccc(NS(=O)(=O)c3ccc(F)cc3)cc2CC(=O)N([C@@H](C)CO)C[C@H]1C	none (no result: PAX8 reporter)
Cc1ccc(S(=O)(=O)Nc2ccc3c(c2)C(=O)N([C@@H](C)CO)C[C@H](C)[C@@H](CN(C)S(=O)(=O)c2ccc(F)cc2)O3)cc1	none (no result: PAX8 reporter)
CC=Cc1ccc2n(c1=O)C[C@H]1[C@H](CO)[C@@H](C(=O)NCC)[C@@H]2N1C(=O)c1ccccc1 (mixture of isomers)	none (no result: HIV Env fusion)
O=S(=O)(c1ccc(F)cc1)N1C[C@H]2[C@@H](c3ccccc31)[C@H](CO)N2Cc1ccccc1Cl	EWS-Fli block 60, PAX8 reporter 109 (no result: HIV Env fusion) | DNA binding inactive
O=C(c1ccccc1F)N1CCN(c2cccc(C(F)(F)F)c2)CC1	none (no result: GSIS activator, EWS-Fli block, PAX8 reporter)
Nc1nc(N)c2c(ccc3nccc32)[nH]1	EWS-Fli block 56 (no result: miR122 inh) | DNA binding inactive
O=C(NCC[C@H]1CC[C@H](NC(=O)c2cccnc2)[C@H](CO)O1)Nc1ccc(C(F)(F)F)cc1	none (no result: miR122 inh)
Cc1cc(C2(c3ccc(O)c(C)c3)OC(=O)c3ccccc32)ccc1O	none (no result: Statin myotox sup, miR122 inh, HIV Env fusion)
C[C@@H]1CN([C@H](C)CO)C(=O)c2cc(-c3ccccc3F)cnc2O[C@H]1CN(C)C(=O)C1CCC1	none (no result: PAX8 reporter)
CCCCC(=O)NC(c1ccco1)c1cc(Cl)c2cccnc2c1O (stereo not drawn)	none
COc1ccc(C2=NNC(=Nc3cc(S(=O)(=O)N(C)C)ccc3C)SC2)c(OC)c1	EWS-Fli block 52, PAX8 reporter 103, HIV Env fusion 67 | DNA binding inactive
CC1(C)N=C(N)N=C(N)N1c1ccc(OCCCOc2ccccc2)c(Cl)c1	EWS-Fli block 59, PAX8 reporter 71 | DNA binding inactive
COCC(=O)N1C[C@H]2[C@@H](c3ccccc31)[C@@H](CO)N2C(=O)Nc1ccccc1Cl	none (no result: HIV Env fusion)
Cc1cccc(NC(=O)CN2CCN(C(=O)CNC(=O)c3ccc(-c4ccccc4)cc3)CC2)c1C	EWS-Fli block 66 (no result: GSIS activator) | DNA binding inactive
COc1cc(C(=O)N2CCC(N3CCN(C)CC3)CC2)ccc1Nc1ncc2c(n1)N(C)c1ccccc1C(=O)N2C	EWS-Fli block 59 (no result: Statin myotox sup, miR122 inh) | DNA binding inactive
C=C1C(=O)[C@@]23[C@H](O)C[C@@H]4C(C)(C)CC[C@H](O)[C@@]4(C)[C@@H]2CC[C@@H]1[C@H]3O	EWS-Fli block 60, PAX8 reporter 112 (no result: miR122 inh) | DNA binding inactive
C[C@@H]1CCCCO[C@@H](CN(C)C(=O)Cc2ccccc2)[C@@H](C)CN([C@@H](C)CO)C(=O)c2cc(NS(=O)(=O)c3ccc(F)cc3)ccc2O1	EWS-Fli block 64 (no result: Statin myotox sup) | DNA binding inactive
